For orientation: inhibition means the drop in the measured response relative to a control, in per cent.

In all, about 220,000 compounds went through this assay and about 2,400 (1.1%) were called active. This is one part of a sample in which actives are shown more often than they occur.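 The calls were made as follows: active = inhibition above a per-campaign cutoff, the mean inhibition of all tested compounds plus 3 SD (cut at about 27% in these data); inactive = the rest.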

This assay is described as follows: growth loss in parental Ba/F3 cells – cell-based, murine pro-B, CellTiter-Glo luminescence, counter-screen for JAK2V617F inhibitor project (AID 1486).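 Also: 0% = DMSO wells and 100% = JAK Inhibitor I control wells.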 The conditions noted are these: Ba/F3 parental viability, CellTiter-Glo ATP luminescence; at 5.6 µM; active compounds read high.
`CCCCCCCCCCCCn1ccc(=N)cc1`: the inhibition was 102% (active).

Consider `COc1ccc(-n2c(O)c(C(C)=Nc3ccc4c(c3)CCC4)c(=O)[nH]c2=O)cc1`, for which the inhibition was 2.36% (inactive).

As for `CC1(C)Cc2c(C#N)c(N3CCNCC3)nc(-c3ccco3)c2CS1`, the inhibition is 1.77% (inactive).

For `CCOc1cccc(=NC2CCCCC2)c2c(C)[nH]c(C)c12`, the inhibition was 50.8% (active).

`CC/C(=N\NC(=O)c1ccccc1O)c1c(O)n(Cc2ccccc2)c(=O)[nH]c1=O`: the inhibition was -2.72% (inactive).

As for `O=C1CC(=O)N(Cc2ccccc2)C(=O)N1CCCCCCN1C(=O)CC(=O)N(Cc2ccccc2)C1=O`, the inhibition was -0.44% (inactive).

For `COCc1cc(OC(=O)N(C)C)nc(-c2ccc(C)c(Cl)c2)n1`, the inhibition was 3.28% (inactive).

Take `CC(C)c1ccc(-n2c(O)c(/C=N/N3CCOCC3)c(=O)[nH]c2=S)cc1`: the inhibition is 2.53% (inactive).

With `CCC(C)n1c(O)c(/C=N/Nc2nc3c(c(=O)n(C)c(=O)n3C)n2C)c(=O)[nH]c1=S` (stereo not given), the inhibition is -0.78% (inactive).

`COc1cc(OC)cc(C2(C#N)CCN(C)CC2)c1`: the inhibition is -2.96% (inactive).

Take `CNC(=O)O/N=C(\N)Cc1csc2ccc(Cl)cc12`: the inhibition is 3.22% (inactive).

For the compound `CCOc1ccc(-c2cc(C)[n+](CCN(CC)CC)c(-c3ccc(OCC)cc3)c2)cc1`, the inhibition was 81.7% (active).

In the case of `COc1ccc(-n2c(-c3ccccc3)nc3ccccc3c2=O)cc1`, the inhibition is 1.83% (inactive).

Turning to `CC1=CC(=Cc2sc3ccccc3[n+]2C)C=C(C)O1`, the inhibition was 106% (active).

With `O=c1[nH]c(=O)n(CCc2ccc(F)cc2)c(O)c1/C=N/N1CCCCC1`, the inhibition is -4.39% (inactive).

For the compound `CN(C)CC1Oc2ccccc2OC1(O)c1ccccc1` (stereo not given), the inhibition is 8.72% (inactive).

As to `CC1=C(C(=O)Nc2ccccc2)S(=O)(=O)CCO1`, the inhibition is 0.55% (inactive).

For `CCOP(=O)(OCC)C(NC(=O)NC)C(N)=O` (stereo not given), the inhibition is 4.51% (inactive).

As for `Cc1ccc(CN2CCCC(C(=O)c3ccc4c(c3)OCO4)C2)cc1C` (stereo not given), the inhibition was 2.33% (inactive).

As to `O=c1c2ccccc2nc(/C=C/c2ccco2)n1-c1ccccc1O`, the inhibition was -6.32% (inactive).
